Measured values published in the supplement of paper PMC11732987, “Enantioselective OTUD7B fragment discovery through chemoproteomics screening and high-throughput optimisation” (Communications Chemistry, 2025).

Assays:
Test in all cases: log2 ratio of Biotin-Ahx-Ub-VS probe labelling (fragment/DMSO); higher = less target engagement (more negative = stronger competition), active = hit call of the paper (q ≤ 0.05, log2 ratio ≤ -1)
Settings in all cases: compound concentration: 200 uM; treatment time: 3 h
USP19 = molecular target: T1, USP19 (UniProt O94966)
T1 sequence (whole entry): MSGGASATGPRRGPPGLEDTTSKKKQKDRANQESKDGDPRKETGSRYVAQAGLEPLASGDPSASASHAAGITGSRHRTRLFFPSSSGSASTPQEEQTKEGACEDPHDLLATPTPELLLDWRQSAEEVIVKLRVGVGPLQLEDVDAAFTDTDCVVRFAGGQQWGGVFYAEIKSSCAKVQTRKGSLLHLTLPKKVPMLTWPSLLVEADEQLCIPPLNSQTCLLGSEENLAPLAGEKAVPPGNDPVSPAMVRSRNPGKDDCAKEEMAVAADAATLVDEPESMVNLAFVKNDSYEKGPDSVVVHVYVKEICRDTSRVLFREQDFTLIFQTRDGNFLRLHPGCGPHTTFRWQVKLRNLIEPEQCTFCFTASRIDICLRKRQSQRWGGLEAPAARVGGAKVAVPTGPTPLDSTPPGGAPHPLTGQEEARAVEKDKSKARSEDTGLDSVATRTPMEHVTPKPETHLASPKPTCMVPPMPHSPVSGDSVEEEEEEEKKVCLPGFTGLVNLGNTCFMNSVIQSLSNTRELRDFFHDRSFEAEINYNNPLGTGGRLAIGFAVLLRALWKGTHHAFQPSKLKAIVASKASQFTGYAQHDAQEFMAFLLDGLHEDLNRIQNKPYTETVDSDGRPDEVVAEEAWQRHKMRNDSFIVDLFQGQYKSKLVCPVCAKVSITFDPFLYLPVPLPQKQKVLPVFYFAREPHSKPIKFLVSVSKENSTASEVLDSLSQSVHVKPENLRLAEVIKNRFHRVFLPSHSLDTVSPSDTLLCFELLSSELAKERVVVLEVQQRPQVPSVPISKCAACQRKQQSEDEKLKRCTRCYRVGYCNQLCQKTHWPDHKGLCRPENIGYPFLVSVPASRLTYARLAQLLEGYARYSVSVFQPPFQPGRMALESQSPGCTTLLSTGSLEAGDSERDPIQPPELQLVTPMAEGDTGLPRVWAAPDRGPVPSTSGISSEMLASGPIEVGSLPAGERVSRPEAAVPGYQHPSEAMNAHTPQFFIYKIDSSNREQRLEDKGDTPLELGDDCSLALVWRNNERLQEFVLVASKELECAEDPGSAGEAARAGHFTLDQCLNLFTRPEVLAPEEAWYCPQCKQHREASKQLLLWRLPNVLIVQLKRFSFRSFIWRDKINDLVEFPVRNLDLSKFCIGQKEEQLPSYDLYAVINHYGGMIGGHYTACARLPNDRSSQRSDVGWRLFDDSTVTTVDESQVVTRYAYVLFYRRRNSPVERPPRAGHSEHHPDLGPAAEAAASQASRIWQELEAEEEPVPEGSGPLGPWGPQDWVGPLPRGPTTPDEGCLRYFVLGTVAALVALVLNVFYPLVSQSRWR
Method in brief: (§1)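 Each value is an average log2 ratio of fragment to vehicle, tested by unpaired t-test. The underlying Spectronaut label-free quantities were global-median-normalised, and only proteins with ≥2 unique peptides were included. Triplicate HEK293T lysate samples (495 µg) were exposed to fragment at 200 µM or vehicle for 3 h, then to Biotin-Ahx-Ub-VS at 0.5 µM final for 1 h, before NeutrAvidin enrichment of labelled DUBs, LysC and trypsin digestion, and diaPASEF LC-MS/MS.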

USP24 = USP24 (UniProt Q9UPU5)
Chain of USP24 (Q9UPU5 whole entry): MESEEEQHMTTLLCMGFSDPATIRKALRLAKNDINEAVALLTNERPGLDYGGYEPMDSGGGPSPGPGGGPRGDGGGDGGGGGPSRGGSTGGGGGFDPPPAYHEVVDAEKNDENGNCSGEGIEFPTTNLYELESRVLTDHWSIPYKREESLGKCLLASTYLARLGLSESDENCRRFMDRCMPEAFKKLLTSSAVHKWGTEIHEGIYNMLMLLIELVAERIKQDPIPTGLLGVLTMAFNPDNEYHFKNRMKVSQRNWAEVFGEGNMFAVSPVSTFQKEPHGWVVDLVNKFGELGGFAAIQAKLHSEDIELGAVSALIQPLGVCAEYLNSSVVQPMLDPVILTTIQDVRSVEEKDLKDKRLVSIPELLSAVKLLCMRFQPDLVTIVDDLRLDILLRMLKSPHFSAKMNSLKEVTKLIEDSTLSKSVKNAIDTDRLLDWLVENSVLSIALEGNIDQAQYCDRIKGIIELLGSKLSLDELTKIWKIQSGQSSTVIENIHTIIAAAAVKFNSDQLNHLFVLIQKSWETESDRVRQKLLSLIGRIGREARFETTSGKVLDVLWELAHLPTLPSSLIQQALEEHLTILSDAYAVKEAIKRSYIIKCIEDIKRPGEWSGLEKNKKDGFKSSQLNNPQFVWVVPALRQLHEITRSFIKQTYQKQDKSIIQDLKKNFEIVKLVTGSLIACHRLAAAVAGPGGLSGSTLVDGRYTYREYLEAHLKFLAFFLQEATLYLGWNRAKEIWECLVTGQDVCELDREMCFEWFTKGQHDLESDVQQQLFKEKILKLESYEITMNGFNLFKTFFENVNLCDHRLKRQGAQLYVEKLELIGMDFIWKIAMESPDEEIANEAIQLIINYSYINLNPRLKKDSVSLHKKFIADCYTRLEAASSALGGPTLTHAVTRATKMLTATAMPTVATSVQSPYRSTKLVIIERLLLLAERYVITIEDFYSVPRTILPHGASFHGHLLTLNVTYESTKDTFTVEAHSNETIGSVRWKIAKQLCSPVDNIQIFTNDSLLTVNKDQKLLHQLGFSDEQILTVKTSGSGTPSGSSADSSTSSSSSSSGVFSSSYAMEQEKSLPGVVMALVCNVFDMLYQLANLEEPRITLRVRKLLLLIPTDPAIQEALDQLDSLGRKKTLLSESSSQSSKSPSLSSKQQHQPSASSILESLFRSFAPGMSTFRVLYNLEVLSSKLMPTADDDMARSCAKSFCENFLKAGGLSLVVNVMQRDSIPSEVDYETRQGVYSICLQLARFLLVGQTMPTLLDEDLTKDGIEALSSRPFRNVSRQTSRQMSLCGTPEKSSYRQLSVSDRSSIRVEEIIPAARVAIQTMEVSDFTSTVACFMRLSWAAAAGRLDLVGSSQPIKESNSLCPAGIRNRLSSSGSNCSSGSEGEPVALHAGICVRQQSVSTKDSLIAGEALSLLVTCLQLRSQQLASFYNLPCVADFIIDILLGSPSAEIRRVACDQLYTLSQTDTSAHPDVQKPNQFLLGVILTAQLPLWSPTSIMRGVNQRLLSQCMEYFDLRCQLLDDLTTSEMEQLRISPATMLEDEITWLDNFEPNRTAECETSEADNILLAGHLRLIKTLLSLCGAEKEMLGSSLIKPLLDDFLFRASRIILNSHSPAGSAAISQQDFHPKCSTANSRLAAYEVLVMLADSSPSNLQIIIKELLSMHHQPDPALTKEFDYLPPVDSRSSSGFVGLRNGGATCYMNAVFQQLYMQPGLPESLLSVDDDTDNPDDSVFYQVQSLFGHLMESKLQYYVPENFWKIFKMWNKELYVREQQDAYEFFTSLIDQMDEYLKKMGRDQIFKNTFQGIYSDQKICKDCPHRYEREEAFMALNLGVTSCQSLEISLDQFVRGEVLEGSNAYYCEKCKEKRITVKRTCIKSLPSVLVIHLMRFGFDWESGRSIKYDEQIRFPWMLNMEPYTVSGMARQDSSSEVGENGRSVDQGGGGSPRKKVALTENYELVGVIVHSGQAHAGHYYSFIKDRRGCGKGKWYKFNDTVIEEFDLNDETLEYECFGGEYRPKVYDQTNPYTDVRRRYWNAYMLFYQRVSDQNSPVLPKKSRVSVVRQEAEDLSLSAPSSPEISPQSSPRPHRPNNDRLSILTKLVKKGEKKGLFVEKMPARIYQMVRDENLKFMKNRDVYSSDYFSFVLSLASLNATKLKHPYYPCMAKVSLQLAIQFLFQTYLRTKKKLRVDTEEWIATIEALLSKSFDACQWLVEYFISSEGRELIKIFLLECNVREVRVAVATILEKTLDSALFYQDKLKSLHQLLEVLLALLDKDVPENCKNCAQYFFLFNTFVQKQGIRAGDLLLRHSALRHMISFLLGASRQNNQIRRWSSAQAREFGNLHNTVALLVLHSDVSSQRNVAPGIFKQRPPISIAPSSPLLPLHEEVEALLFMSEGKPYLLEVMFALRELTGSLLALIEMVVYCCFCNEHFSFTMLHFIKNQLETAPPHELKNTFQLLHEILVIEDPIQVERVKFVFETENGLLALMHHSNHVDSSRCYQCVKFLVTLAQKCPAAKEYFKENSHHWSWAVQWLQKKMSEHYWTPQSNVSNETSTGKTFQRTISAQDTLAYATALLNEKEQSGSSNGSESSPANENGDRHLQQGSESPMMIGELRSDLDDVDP
Method in brief: as §1

USP25 = molecular target: T2, USP25 (UniProt Q9UHP3)
T2 sequence (whole entry): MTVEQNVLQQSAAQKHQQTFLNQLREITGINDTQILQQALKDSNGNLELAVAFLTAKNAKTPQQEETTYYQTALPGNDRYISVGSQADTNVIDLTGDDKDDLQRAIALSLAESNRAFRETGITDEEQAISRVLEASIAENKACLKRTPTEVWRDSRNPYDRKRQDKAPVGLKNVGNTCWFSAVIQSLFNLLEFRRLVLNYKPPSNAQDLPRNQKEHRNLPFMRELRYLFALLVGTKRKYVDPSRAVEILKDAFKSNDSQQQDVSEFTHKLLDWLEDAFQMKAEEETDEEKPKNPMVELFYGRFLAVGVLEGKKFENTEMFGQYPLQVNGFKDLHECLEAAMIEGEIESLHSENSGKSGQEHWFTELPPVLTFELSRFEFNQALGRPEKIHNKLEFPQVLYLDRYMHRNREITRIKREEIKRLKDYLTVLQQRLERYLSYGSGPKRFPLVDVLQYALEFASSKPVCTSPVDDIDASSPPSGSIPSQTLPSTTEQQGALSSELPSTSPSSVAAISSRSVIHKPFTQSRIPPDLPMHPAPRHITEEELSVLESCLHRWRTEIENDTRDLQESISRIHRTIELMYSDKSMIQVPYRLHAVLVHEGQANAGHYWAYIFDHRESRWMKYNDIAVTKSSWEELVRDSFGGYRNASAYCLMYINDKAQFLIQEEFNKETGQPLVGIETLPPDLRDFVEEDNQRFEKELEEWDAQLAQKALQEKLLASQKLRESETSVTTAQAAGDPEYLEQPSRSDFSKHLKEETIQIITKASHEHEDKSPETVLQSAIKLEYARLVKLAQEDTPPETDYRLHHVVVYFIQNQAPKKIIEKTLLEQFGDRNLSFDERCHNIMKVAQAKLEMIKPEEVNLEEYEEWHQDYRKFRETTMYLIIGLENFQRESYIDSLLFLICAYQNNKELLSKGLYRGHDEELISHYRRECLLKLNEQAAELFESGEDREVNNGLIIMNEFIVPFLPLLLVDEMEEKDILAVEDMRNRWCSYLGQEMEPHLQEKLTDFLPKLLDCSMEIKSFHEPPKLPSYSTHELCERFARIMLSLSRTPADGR
Method in brief: as §1

USP28 = molecular target: T3, USP28 (UniProt Q96RU2)
T3 sequence (whole entry): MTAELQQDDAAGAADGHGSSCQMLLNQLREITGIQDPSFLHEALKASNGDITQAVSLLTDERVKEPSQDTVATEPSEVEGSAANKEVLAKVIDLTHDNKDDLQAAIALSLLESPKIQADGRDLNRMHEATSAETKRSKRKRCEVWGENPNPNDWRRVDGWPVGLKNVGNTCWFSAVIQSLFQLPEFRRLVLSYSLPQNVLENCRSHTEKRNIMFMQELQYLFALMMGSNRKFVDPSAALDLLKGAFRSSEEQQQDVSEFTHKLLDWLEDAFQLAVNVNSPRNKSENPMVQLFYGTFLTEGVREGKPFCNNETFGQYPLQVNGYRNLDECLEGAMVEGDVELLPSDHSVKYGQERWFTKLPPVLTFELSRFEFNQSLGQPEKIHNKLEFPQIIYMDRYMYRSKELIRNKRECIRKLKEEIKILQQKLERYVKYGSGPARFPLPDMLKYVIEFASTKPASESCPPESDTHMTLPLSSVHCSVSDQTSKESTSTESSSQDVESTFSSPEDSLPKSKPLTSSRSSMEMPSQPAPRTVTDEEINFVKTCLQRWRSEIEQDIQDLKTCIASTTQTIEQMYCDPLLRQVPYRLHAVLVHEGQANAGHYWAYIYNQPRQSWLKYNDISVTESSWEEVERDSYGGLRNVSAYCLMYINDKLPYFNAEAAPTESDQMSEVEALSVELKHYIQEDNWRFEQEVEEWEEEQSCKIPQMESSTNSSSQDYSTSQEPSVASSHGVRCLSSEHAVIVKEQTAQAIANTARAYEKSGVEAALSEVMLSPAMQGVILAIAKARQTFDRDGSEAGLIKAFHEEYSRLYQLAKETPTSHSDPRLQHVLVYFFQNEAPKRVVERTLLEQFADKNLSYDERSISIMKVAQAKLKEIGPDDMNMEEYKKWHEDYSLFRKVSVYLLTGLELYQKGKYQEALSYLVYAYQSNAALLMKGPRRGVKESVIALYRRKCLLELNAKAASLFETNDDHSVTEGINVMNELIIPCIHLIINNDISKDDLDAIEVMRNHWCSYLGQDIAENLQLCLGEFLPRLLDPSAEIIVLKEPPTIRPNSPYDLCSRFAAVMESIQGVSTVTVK
Method in brief: as §1

Measured: log2 ratio of Biotin-Ahx-Ub-VS probe labelling

Cc1cccc2nc(CCNC(=O)CCl)cn12.Cl
inactive: USP19 -0.242 | USP24 -0.429 | USP25 -0.267 | USP28 -0.53
